According to PubChem BioAssay (Tox21):
Calls of active or inactive are those of the source. Calls come from the whole dose curve; as a rule, active = well fitted curve in the direction sought with a large enough effect in the repeat runs; inconclusive = weak or mixed curves; inactive = flat fitted curve, though single readings scatter.

test: qHTS assay to test for compound auto fluorescence at 535 nm (green) in HEK293 cells (AID 720680); conditions: green autofluorescence 485/535 nm; series mostly up to 91.3 µM

| SMILES | outcome |
| --- | --- |
| CCSC(=O)N1CCCCCC1 | inactive |
| CC(C)(C)C(=O)CCl | inactive |
| C=C(C)C(=O)OCC(CC)CCCC (centres undefined) | inactive |
| CC[N+](=O)[O-] | inactive |
| O=C(O)Cc1ccccc1 | inactive |
| COP(=S)(OC)Oc1ccc(SC)c(C)c1 | inactive |
| Nc1nc(N)nc(NC2CC2)n1 | inactive |
| CCNc1nc(Cl)nc(NC(C)C)n1 | inactive |
| Nc1ccc(N)cc1 | inactive |
| Cc1ccc(O)c(C)c1 | inactive |
| CN(C)C(=O)C(c1ccccc1)c1ccccc1 | inactive |
| C/C=C/c1ccc2c(c1)OCO2 | inactive |
| Sc1ccccc1 | inactive |
| Oc1c(Br)cc(Br)cc1Br | inactive |
| OCCCCO | inactive |
| Cc1cc(Cl)ccc1OC(C)C(=O)O (centres undefined) | inactive |

| SMILES | outcome |
| --- | --- |
| Nc1cccc(Cl)c1 | inactive |
| Nc1cc(Cl)cc(Cl)c1 | inactive |
| CNC(=O)O/N=C/C(C)(C)S(C)(=O)=O | inactive |
| CN(C)C(=O)Nc1cccc(C(F)(F)F)c1 | inactive |
| c1ccc2c(c1)CCCC2 | inactive |
| C[C@]12CC[C@H](O)CC1=CC[C@@H]1[C@@H]2CC[C@]2(C)C(=O)CC[C@@H]12 | inactive |
| CN1C(=O)CCS(=O)(=O)C1c1ccc(Cl)cc1 (centres undefined) | inactive |
| N#Cc1ccccn1 | inactive |
| OCC(O)CCl (centres undefined) | inactive |
| Cc1ccc(N=C=O)cc1N=C=O | inactive |
| C[C@H]1C(=O)O[C@@H]2CCN3CC=C(COC(=O)[C@](C)(O)[C@]1(C)O)[C@H]23 | inactive |
| CNC(=O)Oc1cccc2ccccc12 | inactive |
| CN(C)CCC#N | inactive |
| Nc1ncc([N+](=O)[O-])s1 | inactive |
| C=CCN=C=S | inactive |

test: qHTS assay to test for compound auto fluorescence at 460 nm (blue) in HEK293 cell free culture (AID 720681); conditions: cell-free medium, autofluorescence 405/460 nm (blue); series mostly up to 91.3 µM
Outline: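 Test compounds were pinned into cell-free culture medium (DMEM with 10% FBS) and fluorescence was read directly at Ex/Em 405/460 nm. Signals were expressed as fluorescence equivalents of triamterene, with DMSO vehicle as control.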

| SMILES | outcome |
| --- | --- |
| CCSC(=O)N1CCCCCC1 | inactive |
| CC(C)(C)C(=O)CCl | inactive |
| C=C(C)C(=O)OCC(CC)CCCC (centres undefined) | inactive |
| CC[N+](=O)[O-] | inactive |
| O=C(O)Cc1ccccc1 | inactive |
| COP(=S)(OC)Oc1ccc(SC)c(C)c1 | inactive |
| Nc1nc(N)nc(NC2CC2)n1 | inactive |
| CCNc1nc(Cl)nc(NC(C)C)n1 | inactive |
| Nc1ccc(N)cc1 | inactive |
| Cc1ccc(O)c(C)c1 | inactive |
| CN(C)C(=O)C(c1ccccc1)c1ccccc1 | inactive |
| C/C=C/c1ccc2c(c1)OCO2 | inactive |
| Sc1ccccc1 | inactive |
| Oc1c(Br)cc(Br)cc1Br | inactive |
| OCCCCO | inactive |
| Cc1cc(Cl)ccc1OC(C)C(=O)O (centres undefined) | inactive |

| SMILES | outcome |
| --- | --- |
| Nc1cccc(Cl)c1 | inactive |
| Nc1cc(Cl)cc(Cl)c1 | inactive |
| CNC(=O)O/N=C/C(C)(C)S(C)(=O)=O | inactive |
| CN(C)C(=O)Nc1cccc(C(F)(F)F)c1 | inactive |
| c1ccc2c(c1)CCCC2 | inactive |
| C[C@]12CC[C@H](O)CC1=CC[C@@H]1[C@@H]2CC[C@]2(C)C(=O)CC[C@@H]12 | inactive |
| CN1C(=O)CCS(=O)(=O)C1c1ccc(Cl)cc1 (centres undefined) | inactive |
| N#Cc1ccccn1 | inactive |
| OCC(O)CCl (centres undefined) | inactive |
| Cc1ccc(N=C=O)cc1N=C=O | inactive |
| C[C@H]1C(=O)O[C@@H]2CCN3CC=C(COC(=O)[C@](C)(O)[C@]1(C)O)[C@H]23 | inactive |
| CNC(=O)Oc1cccc2ccccc12 | inactive |
| CN(C)CCC#N | inactive |
| Nc1ncc([N+](=O)[O-])s1 | inactive |
| C=CCN=C=S | inactive |

test: qHTS assay to test for compound auto fluorescence at 590 nm (red) in HEK293 cell free culture (AID 720683); conditions: cell-free medium autofluorescence, Ex540/Em590 red; series mostly up to 91.3 µM
Outline: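 Tox21 10K library compounds were pinned into cell-free DMEM with 10% FBS and fluorescence was read at excitation 540 nm. Activity is expressed as Rose Bengal sodium equivalency.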

| SMILES | outcome |
| --- | --- |
| CCSC(=O)N1CCCCCC1 | inactive |
| CC(C)(C)C(=O)CCl | inactive |
| C=C(C)C(=O)OCC(CC)CCCC (centres undefined) | inactive |
| CC[N+](=O)[O-] | inactive |
| O=C(O)Cc1ccccc1 | inactive |
| COP(=S)(OC)Oc1ccc(SC)c(C)c1 | inactive |
| Nc1nc(N)nc(NC2CC2)n1 | inactive |
| CCNc1nc(Cl)nc(NC(C)C)n1 | inactive |
| Nc1ccc(N)cc1 | inactive |
| Cc1ccc(O)c(C)c1 | inactive |
| CN(C)C(=O)C(c1ccccc1)c1ccccc1 | inactive |
| C/C=C/c1ccc2c(c1)OCO2 | inactive |
| Sc1ccccc1 | inactive |
| Oc1c(Br)cc(Br)cc1Br | inactive |
| OCCCCO | inactive |
| Cc1cc(Cl)ccc1OC(C)C(=O)O (centres undefined) | inactive |

| SMILES | outcome |
| --- | --- |
| Nc1cccc(Cl)c1 | inactive |
| Nc1cc(Cl)cc(Cl)c1 | inactive |
| CNC(=O)O/N=C/C(C)(C)S(C)(=O)=O | inactive |
| CN(C)C(=O)Nc1cccc(C(F)(F)F)c1 | inactive |
| c1ccc2c(c1)CCCC2 | inactive |
| C[C@]12CC[C@H](O)CC1=CC[C@@H]1[C@@H]2CC[C@]2(C)C(=O)CC[C@@H]12 | inactive |
| CN1C(=O)CCS(=O)(=O)C1c1ccc(Cl)cc1 (centres undefined) | inactive |
| N#Cc1ccccn1 | inactive |
| OCC(O)CCl (centres undefined) | inactive |
| Cc1ccc(N=C=O)cc1N=C=O | inactive |
| C[C@H]1C(=O)O[C@@H]2CCN3CC=C(COC(=O)[C@](C)(O)[C@]1(C)O)[C@H]23 | inactive |
| CNC(=O)Oc1cccc2ccccc12 | inactive |
| CN(C)CCC#N | inactive |
| Nc1ncc([N+](=O)[O-])s1 | inactive |
| C=CCN=C=S | inactive |

test: qHTS assay to test for compound auto fluorescence at 590 nm (red) in HepG2 cell free culture (AID 720684); conditions: cell-free medium autofluorescence, red 540/590 nm; series mostly up to 91.3 µM
Outline: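 Measured in medium alone (MEM containing 10% FBS) following pintool addition of compound; emission at 590 nm with 540 nm excitation, referenced to Rose Bengal sodium.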

| SMILES | outcome |
| --- | --- |
| CCSC(=O)N1CCCCCC1 | inactive |
| CC(C)(C)C(=O)CCl | inactive |
| C=C(C)C(=O)OCC(CC)CCCC (centres undefined) | inactive |
| CC[N+](=O)[O-] | inactive |
| O=C(O)Cc1ccccc1 | inactive |
| COP(=S)(OC)Oc1ccc(SC)c(C)c1 | inactive |
| Nc1nc(N)nc(NC2CC2)n1 | inactive |
| CCNc1nc(Cl)nc(NC(C)C)n1 | inactive |
| Nc1ccc(N)cc1 | inactive |
| Cc1ccc(O)c(C)c1 | inactive |
| CN(C)C(=O)C(c1ccccc1)c1ccccc1 | inactive |
| C/C=C/c1ccc2c(c1)OCO2 | inactive |
| Sc1ccccc1 | inactive |
| Oc1c(Br)cc(Br)cc1Br | inactive |
| OCCCCO | inactive |
| Cc1cc(Cl)ccc1OC(C)C(=O)O (centres undefined) | inactive |

| SMILES | outcome |
| --- | --- |
| Nc1cccc(Cl)c1 | inactive |
| Nc1cc(Cl)cc(Cl)c1 | inactive |
| CNC(=O)O/N=C/C(C)(C)S(C)(=O)=O | inactive |
| CN(C)C(=O)Nc1cccc(C(F)(F)F)c1 | inactive |
| c1ccc2c(c1)CCCC2 | inactive |
| C[C@]12CC[C@H](O)CC1=CC[C@@H]1[C@@H]2CC[C@]2(C)C(=O)CC[C@@H]12 | inactive |
| CN1C(=O)CCS(=O)(=O)C1c1ccc(Cl)cc1 (centres undefined) | inactive |
| N#Cc1ccccn1 | inactive |
| OCC(O)CCl (centres undefined) | inactive |
| Cc1ccc(N=C=O)cc1N=C=O | inactive |
| C[C@H]1C(=O)O[C@@H]2CCN3CC=C(COC(=O)[C@](C)(O)[C@]1(C)O)[C@H]23 | inactive |
| CNC(=O)Oc1cccc2ccccc12 | inactive |
| CN(C)CCC#N | inactive |
| Nc1ncc([N+](=O)[O-])s1 | inactive |
| C=CCN=C=S | inactive |
